From PubChem
HCV inhibitor: inhibitors of hepatitis C virus infection | 340,000 tested, 3.4% active | Potency, µM (doses to about 41.8 µM), actives largely listed as inhibitors | Huh7.5.1 HCVcc-Cre infection, luciferase reporter, 44 h
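Infectious HCVcc-Cre (~0.5 moi) was added to cells just after compound, with cells seeded 4 h earlier at 1,000 per well. Luciferase activity after 44 h culture reported infection; substrate was incubated 15 min at room temperature before reading.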
NS1 inh: influenza NS1 inhibition. Potency, µM (series often up to 46.1 µM). 270,000 tested, 0.4% active; calls by dose curve; note: actives are rising curves; nearly all actives have a fitted effect of over 50% in size
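Compounds were scored for reversing the slow growth caused by influenza A NS1 in S. cerevisiae, measured by optical density at 600 nm. Assay medium contained 2% galactose at pH 6.0; NS1-free yeast of the same strain were the positive control.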
Pf growth 48h: inhibits P. falciparum growth in the first generation, 48 h. 310,000 tested, 5.9% active. AID 504832. P. falciparum luciferase growth in erythrocytes, 48 h. Potency, µM (top dose mostly 28.7 µM), usual class: inhibitors
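Here the parasites carry a stable luciferase gene and grow inside erythrocytes in Albumax-based RPMI medium with compound for one erythrocytic cycle. Activity is scored as loss of luminescent signal.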
Vaccinia Venus: inhibitors of vaccinia virus (Venus reporter); Vaccinia virus Venus reporter expression, fluorescence; 330,000 tested, 0.46% active; Potency, µM (series often up to 36.5 µM), usual class: inhibitors; AID 720580; calls by dose curve; tested in A549 cells; note: nearly all actives have a fitted effect of over 30% in size
Pf growth 96h: P. falciparum growth inhibition at 96 hours; 320,000 tested, 6.9% active; P. falciparum luciferase reporter growth, 96 h; Potency, µM (highest dose often 28.7 µM), usual class: inhibitors; AID 504834
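Readout is luminescence from an integrated firefly luciferase in P. falciparum. Red cells, 2% hematocrit and 0.05% parasitemia final, were cultured with compound through two parasite generations (96 hours) at 37 C, 5% CO2.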
VACV mCherry inh: vaccinia inhibition (mCherry reporter) | Vaccinia virus mCherry reporter infection, fluorescence | Potency, µM (titrated, usually from 36.5 µM), usual class: inhibitors | 310,000 tested, 0.63% active; calls by dose curve; tested in A549 cells; note: nearly all actives have a fitted effect of over 35% in size
Large screens that a line does not name were inactive. In the library only some 11% were active in any assay of this set; here they are far more common. Unless noted, calls come from the whole dose curve; as a rule, active = well fitted inhibition curve with a large enough effect; inconclusive = small, poorly fitted or top-dose-only effect, or another doubt; inactive = no such curve, though single readings can be large or run the other way.

CCCC(=O)NCc1nc2ccccc2n1C	none
CN1CCN(C(=O)c2ccccc2[N+](=O)[O-])CC1	none
CCCn1c(=N)c(C(=O)NCc2cccnc2)cc2c(=O)n3cccc(C)c3nc21	none (no result: HCV inhibitor, NS1 inh, Pf growth 48h, Pf growth 96h)
O=C(CCCc1nc2ccccc2s1)Nc1nccs1	Pf growth 96h inconclusive
O=C(O)c1cc(=O)cc(C(=O)O)[nH]1	none (no result: Vaccinia Venus, Pf growth 96h, VACV mCherry inh)
Cc1cccc(/C=N/c2sc3c(c2C(=O)OC(C)(C)C)CCN(C)C3)c1O	HCV inhibitor inconclusive, Pf growth 48h inconclusive, Pf growth 96h 1.85µM
CCOC(=O)C1CCCN(S(=O)(=O)c2ccc(C)cc2)C1 (configuration not stated)	none
C=CCN1C(=O)N/C(=C/c2ccc(C)o2)C1=O	none (no result: Vaccinia Venus, VACV mCherry inh)
CCCCCCSc1ccc([C@H]2N[C@@](C)(C(=O)OC)[C@H]3C(=O)N(C)C(=O)[C@@H]23)cc1	HCV inhibitor inconclusive, Pf growth 48h 15µM, Pf growth 96h inconclusive (no result: NS1 inh)
CCC(=O)N(CCC(c1ccco1)C(C)C)Cc1ccccc1 (configuration not stated)	Pf growth 48h inconclusive, Pf growth 96h inconclusive
CNC(=O)CSc1nnc(COc2ccc([N+](=O)[O-])cc2)n1C	none (no result: NS1 inh)
CCOC(=O)c1[nH]c(C)c(C(=O)N2CCN(c3cccc(Cl)c3)CC2)c1C	Pf growth 48h 10µM (no result: Vaccinia Venus, VACV mCherry inh)
Cc1cc(N2CCN(C(c3ccccc3)c3ccccc3)CC2)n2ncnc2n1	none
CCC(C)Sc1ccc([C@@H]2[C@H]3C(=O)N(CC)C(=O)[C@H]3[C@]3(C(=O)OC)CCCCN23)cc1 (some centres not stated)	Pf growth 48h 2.6µM, Pf growth 96h 3.3µM (no result: NS1 inh)
CCc1nc2nc(C)cc(Nc3cccc(C(F)(F)F)c3)n2n1	HCV inhibitor inconclusive, Pf growth 48h 2.1µM, Vaccinia Venus 10µM (no result: VACV mCherry inh)
Cc1ccc(-c2nc(-c3cccnc3)sc2CC(=O)Nc2ccc3nc(C)sc3c2)cc1	Pf growth 48h inconclusive, Pf growth 96h 13µM
CCOC(=O)CCSc1nc(C)c2ccccc2n1	none
CC(C)(C)NCC(O)COc1ccc(Br)cc1 (configuration not stated)	Pf growth 48h inconclusive (no result: Vaccinia Venus, VACV mCherry inh)
CCCCOc1ccccc1NC(=O)CC1Nc2ccccc2NC1=O (configuration not stated)	Pf growth 48h 1.65µM
COc1ccc(NC(=O)Cc2nnc(SCC(=O)Nc3nccs3)n2C)cc1	Pf growth 96h 3.29µM
OCCCNc1ncnc2sc3c(c12)CCN(Cc1ccccc1)C3	HCV inhibitor inconclusive, Pf growth 48h inconclusive, Pf growth 96h inconclusive (no result: Vaccinia Venus, VACV mCherry inh)
Cc1cccc(NC(=O)c2ccc(Cl)c(S(=O)(=O)N3CCCC3)c2)n1	Pf growth 48h inconclusive, Pf growth 96h 7.4µM
Cc1c(C(=O)N2CCCCC2)c(S(=O)(=O)NCc2ccccc2Cl)c(C)n1C	Pf growth 96h 13µM
C[C@]12C(=O)N(c3ccc(F)cc3)C(=O)N1[C@@H]1c3ccccc3OC[C@@H]1[C@H]2c1ccccc1	Pf growth 96h inconclusive
O=C(CN1C(=O)NC(c2ccccc2)(c2ccccc2)C1=O)NC1CCS(=O)(=O)C1 (configuration not stated)	none (no result: NS1 inh, Vaccinia Venus, VACV mCherry inh)
Fc1ccc(OCCCCCN2CCCC2)cc1	none
CCCCNC(=O)CC1Nc2ccccc2NC1=O (configuration not stated)	VACV mCherry inh inconclusive
CCOc1ccc(S(=O)(=O)Nc2ccccc2C(=O)NCC2CCCO2)cc1 (configuration not stated)	none (no result: Pf growth 48h)
CCN(C(=O)CN1C(=O)NC(c2ccccc2)(c2ccccc2)C1=O)c1ccccc1	Pf growth 48h 13.1µM, Pf growth 96h inconclusive
Cc1ccc(C)c(C(C)NC(=S)NCc2ccc(F)cc2)c1 (configuration not stated)	HCV inhibitor inconclusive, Pf growth 48h 3.3µM
Cc1c2ccncc2cc2c1[nH]c1ccccc12	HCV inhibitor 6.3µM, Vaccinia Venus 10µM, VACV mCherry inh 16µM (no result: NS1 inh, Pf growth 48h, Pf growth 96h)
CCN(CC)CCN(C(=O)c1cc2ccccc2cc1OC)c1nc2ccc(F)cc2s1	HCV inhibitor inconclusive, Pf growth 48h inconclusive, Pf growth 96h inconclusive
CCCCCOc1ccc(C2C(C(C)=O)=C(C)Nc3ncnn32)cc1OC (configuration not stated)	Pf growth 48h inconclusive (no result: VACV mCherry inh)
C=CCn1c(=O)c(C(=O)NC2CC2)c(O)c2cc(OC)c(OC)cc21	Pf growth 96h 11.7µM
Nc1c(C(=O)NC2CCCCC2)c2nc3ccccc3nc2n1/N=C/c1ccco1	Pf growth 96h 9.28µM (no result: HCV inhibitor, Vaccinia Venus, VACV mCherry inh)
C/C=C(\C)C(=O)NCCN1C2=NC[C@@H](Cc3ccccc3)N2C[C@H]1Cc1ccc(O)cc1	none
COc1cccc(C2=NN(C(=O)c3ccco3)C(O)(C(F)(F)F)C2)c1 (configuration not stated)	Pf growth 48h 4.1µM
Cc1cc(C)n(-c2nnc(NC34CC5CC(CC(C5)C3)C4)nn2)n1	Pf growth 48h 3.3µM, Pf growth 96h 2.9µM
CCN1CCN(Cc2ccc(C)cc2C)CC1	Pf growth 96h inconclusive (no result: Vaccinia Venus, VACV mCherry inh)
O=[N+]([O-])c1ccc2nc(CO)[nH]c2c1	none (no result: HCV inhibitor, NS1 inh, Pf growth 48h, Pf growth 96h)
COc1cc(/C=C2\CCc3c2nc2ccccc2c3C(=O)O)cc(OC)c1OC	none (no result: Vaccinia Venus, VACV mCherry inh)
COc1ccc(OC)c(S(=O)(=O)Nc2ccc(O)c3ccccc23)c1	HCV inhibitor inconclusive, Pf growth 48h 1.2µM (no result: Pf growth 96h, VACV mCherry inh)
O=C(CCC1CCCCC1)NCCN1C2=NC[C@H](Cc3ccccc3)N2C[C@H]1Cc1ccc(O)cc1	Pf growth 48h inconclusive, Pf growth 96h 4.7µM, VACV mCherry inh inconclusive
Cc1cc(C)nc(NC(=NCCc2c[nH]c3ccccc23)NC(=O)Nc2ccc(Cl)cc2)n1	HCV inhibitor 11µM, Pf growth 48h 2.9µM, Vaccinia Venus inconclusive, Pf growth 96h 0.59µM, VACV mCherry inh inconclusive
COc1ccccc1OCC(=O)NCC1CCCN(C(=O)c2ccccc2C(C)=O)C1 (configuration not stated)	Pf growth 96h 17µM (no result: HCV inhibitor)
COc1cccc(/C=N/Nc2ccnc(=O)[nH]2)c1O	HCV inhibitor 2.24µM, Pf growth 48h 0.294µM, Vaccinia Venus inconclusive, Pf growth 96h 0.233µM, VACV mCherry inh 0.794µM
CCn1c(C(=O)NCCc2ccc(S(N)(=O)=O)cc2)cc2sc(Cl)cc21	none (no result: HCV inhibitor, NS1 inh, Pf growth 48h, Pf growth 96h)
COc1ccccc1N1CCN(C(=O)C(=O)c2cn(CC(=O)N3CCCC3)c3ccccc23)CC1	Pf growth 48h inconclusive, Pf growth 96h 9.28µM (no result: Vaccinia Venus, VACV mCherry inh)
CC(C)NC(=O)c1ccc(CN2CCC(Cc3ccccc3)CC2)cc1	HCV inhibitor inconclusive, Pf growth 48h inconclusive, Pf growth 96h inconclusive
C=CCn1c(SC(C)C(=O)NCc2ccc3c(c2)OCO3)nc2scc(-c3ccccc3)c2c1=O (configuration not stated)	HCV inhibitor inconclusive, Pf growth 48h inconclusive, Pf growth 96h 6.6µM (no result: Vaccinia Venus, VACV mCherry inh)
N#CCC(=O)N/N=C/c1cn(Cc2ccccc2C#N)c2ccccc12	none
COc1ccc2[nH]c(C)c(CCNC(=S)Nc3cccc(C)c3)c2c1	Pf growth 48h inconclusive, Vaccinia Venus inconclusive, Pf growth 96h inconclusive, VACV mCherry inh inconclusive
